Experimental data from article PMC4336329 (PLoS ONE, 2015).
The whole screen tested about 310,000 compounds, of which about 2,200 (0.71%) showed an effect of 50% or more. The effect is printed as a negative number. Only a selection was taken, and strong results are over-represented in it overall.

biological target: human ether-à-go-go-related gene (hERG) potassium channel (human, UniProt Q12809); assay: primary screen, population patch clamp on CHO cells stably expressing hERG; higher = less effect of the substance
Sequence (Q12809 whole entry, looked up): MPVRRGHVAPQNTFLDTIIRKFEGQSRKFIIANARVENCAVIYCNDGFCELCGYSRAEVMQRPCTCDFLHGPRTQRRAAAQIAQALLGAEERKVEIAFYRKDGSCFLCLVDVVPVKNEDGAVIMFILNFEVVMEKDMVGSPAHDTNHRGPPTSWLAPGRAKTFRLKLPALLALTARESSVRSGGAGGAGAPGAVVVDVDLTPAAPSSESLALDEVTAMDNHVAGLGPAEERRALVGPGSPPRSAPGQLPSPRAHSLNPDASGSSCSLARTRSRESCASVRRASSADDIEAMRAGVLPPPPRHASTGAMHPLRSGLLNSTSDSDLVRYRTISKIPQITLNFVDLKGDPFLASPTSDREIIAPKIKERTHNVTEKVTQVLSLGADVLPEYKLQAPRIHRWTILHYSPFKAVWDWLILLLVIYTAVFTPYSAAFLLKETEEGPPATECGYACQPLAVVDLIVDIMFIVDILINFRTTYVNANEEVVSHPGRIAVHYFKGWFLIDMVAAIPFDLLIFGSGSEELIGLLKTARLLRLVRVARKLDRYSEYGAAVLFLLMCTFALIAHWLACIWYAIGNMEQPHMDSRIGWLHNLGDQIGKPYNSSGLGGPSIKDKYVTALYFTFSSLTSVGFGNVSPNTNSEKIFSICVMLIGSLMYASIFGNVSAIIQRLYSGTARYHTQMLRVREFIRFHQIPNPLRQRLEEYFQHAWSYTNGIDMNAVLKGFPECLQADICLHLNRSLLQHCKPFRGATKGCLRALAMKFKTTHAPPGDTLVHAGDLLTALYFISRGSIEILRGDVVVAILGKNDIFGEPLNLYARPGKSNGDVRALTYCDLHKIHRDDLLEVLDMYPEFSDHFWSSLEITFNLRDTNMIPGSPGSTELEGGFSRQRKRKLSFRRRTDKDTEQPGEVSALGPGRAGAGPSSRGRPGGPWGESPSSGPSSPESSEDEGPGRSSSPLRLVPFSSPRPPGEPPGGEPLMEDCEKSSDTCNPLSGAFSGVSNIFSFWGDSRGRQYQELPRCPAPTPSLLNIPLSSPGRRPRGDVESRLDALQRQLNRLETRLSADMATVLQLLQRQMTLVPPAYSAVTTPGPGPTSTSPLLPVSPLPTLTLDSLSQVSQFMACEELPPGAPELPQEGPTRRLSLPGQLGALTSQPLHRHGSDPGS
Experimental: Briefly, Chinese hamster ovary (CHO) cells stably expressing the hERG channel were dislodged from tissue culture flasks and dispensed into PPC plates. […] During the recording, background leak currents were estimated by a 100 ms step to -80 mV from an initial holding potential of -70 mV and subtracted from the subsequent current measurement. The campaign was conducted in two phases using slight differences in recording protocol. In the first phase, the initial voltage pulse used a 100 ms step to -30 mV from a holding potential of -70 mV, a 2 s conditioning step to +25 mV, and a 2 s test step to -30 mV. During the second phase of the screen, the potential during the conditioning step was raised to +45 mV. In both phases of the campaign, a secondary voltage pulse was applied using the same parameters as the second phase initial pulse. The initial and secondary pulses were applied in the absence of compound, and upon application of 1 μM and 10 μM test concentrations. Small molecule effects on hERG current density were quantified by […].

Structure (SMILES) | hERG current change (%, negative = inhibition) at 1uM
CC1CN(c2ccc([N+](=O)[O-])c(N3CCCCC3)c2)CCN1 (centres unmarked) | 8.07%
Cc1nn(CC(=O)OCC(=O)Nc2ccccc2[N+](=O)[O-])c(C)c1[N+](=O)[O-] | 7.87%
CCCCNC(=O)CCc1nc2cccnc2n1Cc1ccccc1 | -34.7%
O=C(O)C(=O)O.O=[N+]([O-])c1ccc(OCCCCN2CCc3ccccc3C2)cc1 | -81.1%
COc1ccccc1C(=O)Nc1ccnn1C1CCN(Cc2ccn[nH]2)CC1 | 1.62%
Nc1c(-c2ccccc2)nc(Cl)nc1-c1ccccc1 | 13.2%
N#Cc1ccc(C(=O)Nc2cc(-c3ccccc3)nn2-c2ccccc2)cc1 | 0.56%
COC(=O)C(NC(=O)c1c(C)nn(C)c1Cl)c1ccccc1 (centres unmarked) | 14.2%
CN(C)S(=O)(=O)c1cccc(-c2nnc(SCc3ccc4c(c3)OCCO4)o2)c1 | -0.0123%
Cc1cc(C)c(S(=O)(=O)N2CCCCC2CCNC(=O)C(=O)NCCN2CCOCC2)c(C)c1 (centres unmarked) | 6.75%
O=C(c1cc([N+](=O)[O-])ccc1N1CCCCC1)N1CCCCC1 | -6.51%
CN(c1ncnc(N)c1[N+](=O)[O-])C1CCCCC1 | 12.5%
CCCn1c(=O)c(C(=O)Nc2ccccc2C(=O)OCC)c(O)c2ccccc21 | 16.2%
COc1ccc(CN2CCNC(=O)C2CC(=O)N(C)Cc2nccs2)c(OC)c1 (centres unmarked) | 13.1%
Cc1ccc(NC(=O)CN(c2ccc(Cl)cc2)S(=O)(=O)c2cc([N+](=O)[O-])ccc2Cl)cc1 | 7.07%
O=C(NCc1ccco1)c1ccc2c(=O)n(CC3CCCO3)c(=S)[nH]c2c1 (centres unmarked) | 4.98%
O=C(Cc1ccccc1[N+](=O)[O-])NCCc1ccc(F)cc1 | 11.3%
CCOC(=O)c1ccc(NC(=O)N2C[C@@H]3C[C@@H](C2)c2cccc(=O)n2C3)cc1 | 7.4%
O=C(CSc1ccc(-c2cccnc2)nn1)N1CCCCC1 | 14.1%
OC(COC(c1ccc(Cl)cc1)c1ccc(Cl)cc1)CN1CCCC1 (centres unmarked) | -75.2%
O=[N+]([O-])c1ccc(S(=O)(=O)N(CC(O)CN2CCCCC2)c2ccccc2)cc1 (centres unmarked) | -80.4%
CCOc1cc(C2NC(=O)NC(C)=C2C(=O)OC(C)CC)cc(Br)c1O (centres unmarked) | 10.2%

Structure (SMILES) | hERG current change (%, negative = inhibition) at 1uM
Cc1nn2c(NCCOCCO)c3c(nc2c1-c1ccccc1)CCC3 | -9.29%
CCn1c(/C=C/Nc2ccccc2)[n+](CC)c2ccc(C(=O)OCC(F)(F)F)cc21.[I-] | -90.5%
COc1ccc(/C=C(\NC(=O)c2ccc(C)cc2)C(=O)NCCN2CCOCC2)cc1 | -33.3%
O=C(CCCN1C(=O)/C(=C/c2ccccc2Cl)SC1=S)Nc1ccccn1 | 4.44%
CC(C)COC(=O)NC1c2ccccc2Oc2ccccc21 | -2.38%
CCn1cc(C2=NC(C)CO2)c2ccccc21 (centres unmarked) | -0.637%
CC1CC(C)CN(Cc2nc(N)nc(Nc3ccccc3)n2)C1 (centres unmarked) | -52.3%
COc1ccc(-n2c(C)c3c(OC)cccc(=O)c3c2C)cc1 | 0.316%
O=C(NCCc1ccccc1)/C(=C\c1ccc([N+](=O)[O-])cc1)NC(=O)c1ccco1 | -59%
COc1ccc(CCN2CC(C(=O)O)CC2=O)cc1OC (centres unmarked) | 2.95%
Clc1ccc(SCCOCCN2CCCCC2)cc1.O=C(O)C(=O)O | -61.1%
O=C1CC2(CCN(C(=O)c3ccccc3F)CC2)Oc2ccccc21 | -47.9%
CCN1CCc2c(sc3c2c(NCc2ccco2)nc2nnnn23)C1 | -69.3%
CC(=O)N1CCN(c2ccnc3cc(Cl)ccc23)CC1 | -23.2%
Cc1cc(N2CCC(C(=O)NCC3CC3)CC2)nc(-c2ccccc2)n1 | -53%
CCOc1ccc2nc(NC(=O)Cc3cccs3)sc2c1 | 6.15%
Cc1ccc(CN2CCN(Cc3ccc(OCCO)cc3)CC2CCO)o1 (centres unmarked) | 1.83%
CCCOc1ccc(C(=O)N2CCN(c3ccc(N)cc3Cl)CC2)cc1 | -6.51%
c1ccc2c(c1)nnn2Cc1nnc2sc(-c3ccc4c(c3)OCCO4)nn12 | 9.84%
CC1(C)Cc2c(cnn2-c2ccc(F)cc2)C(NC(=O)c2cnccn2)C1 (centres unmarked) | -6.77%
CCCOc1ccc(C2c3c(oc4cc(C)c(C)cc4c3=O)C(=O)N2CCCN2CCOCC2)cc1 (centres unmarked) | 7.1%
Cc1sc2ncnc(NCCN3CCOCC3)c2c1C.O=C(O)C(=O)O | 9.44%
